RORg inh: inhibitors of mouse ROR gamma transcriptional activity; P51450; Drosophila S2 Gal4-RORgamma UAS-luciferase reporter, 20 h; Potency, µM (highest dose often 53.6 µM), for inactives: top-dose activity change, negative = inhibition, actives largely listed as inhibitors; 5.4% of 310,000 active; note: nearly all actives have a fitted effect of over 60% in size
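In this cell-based reporter format, copper sulfate (700 uM final) drives Gal4–ROR gamma fusion expression from a metallothionein promoter in Drosophila Schneider cells; compounds preincubated 1 hr, reporter read after 20 hr at ambient temperature.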
TDP1 cell CPT: growth inhibition of DT40 Tdp1-/-;hTDP1 cells with camptothecin (screen for TDP1 inhibitors) | chicken DT40 Tdp1-/-;hTDP1 cells + 20 nM CPT, ATP luminescence, 48 h | Potency, µM (top dose mostly 46.2 µM), for inactives: top-dose activity change, negative = growth inhibition, actives largely listed as inhibitors | 12% of 420,000 active | AID 686979; note: nearly all actives have a fitted effect of over 55% in size
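Chicken DT40 Tdp1-/- cells stably complemented with human TDP1 were seeded at 400 cells/well in medium containing 20 nM camptothecin, exposed to pin-transferred compounds, and grown at 37 °C for at least 48 hr. Viability was read as ATP luminescence.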
12-LOX inh: inhibitors of human 12S-lipoxygenase ALOX12; AID 1671190; Potency, µM (highest dose often 108 µM), without a hit: top-dose activity change, negative = inhibition, actives largely listed as inhibitors; P18054; 1.1% of 580,000 active; purified 12hLO, xylenol orange hydroperoxide absorbance
Target sequence (P18054 whole entry, looked up): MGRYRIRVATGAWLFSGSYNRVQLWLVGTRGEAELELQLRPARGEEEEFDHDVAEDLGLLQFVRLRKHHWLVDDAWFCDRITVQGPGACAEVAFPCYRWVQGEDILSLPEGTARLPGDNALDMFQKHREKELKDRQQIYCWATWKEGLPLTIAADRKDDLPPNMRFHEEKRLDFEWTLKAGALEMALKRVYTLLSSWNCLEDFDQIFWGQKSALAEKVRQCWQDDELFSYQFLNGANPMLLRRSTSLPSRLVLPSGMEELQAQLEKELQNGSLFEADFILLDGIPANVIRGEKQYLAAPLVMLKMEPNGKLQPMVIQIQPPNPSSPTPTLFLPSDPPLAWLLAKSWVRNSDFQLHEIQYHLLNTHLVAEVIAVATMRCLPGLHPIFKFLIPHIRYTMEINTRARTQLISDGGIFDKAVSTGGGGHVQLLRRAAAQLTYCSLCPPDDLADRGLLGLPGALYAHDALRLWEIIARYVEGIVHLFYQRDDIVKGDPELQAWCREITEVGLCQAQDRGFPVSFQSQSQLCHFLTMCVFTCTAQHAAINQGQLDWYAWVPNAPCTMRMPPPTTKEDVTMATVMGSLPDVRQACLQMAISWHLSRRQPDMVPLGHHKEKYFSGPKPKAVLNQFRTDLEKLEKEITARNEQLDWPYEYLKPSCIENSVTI
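Purified human 12hLO at 150 nM in 25 mM Hepes, 0.01% Triton X-100, pH 7.0, preincubated 15 min at room temperature with compound. Reaction started with 40 uM arachidonic acid, 30 min at room temperature. Hydroperoxide measured by Fe-xylenol orange, 573/405 nm absorbance ratio.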
ELG1 DNA repair: blocks ELG1-dependent DNA repair in HEK293T cells; HEK293T ELG1-luciferase reporter, luminescence, 16 h; DNA damage induced by 5-fluorouridine; AID 504467; 2.3% of 330,000 active; Potency, µM (titrated, usually from 46.1 µM), without a hit: at the top dose activity change, negative = inhibition, actives largely listed as inhibitors; note: nearly all actives have a fitted effect of over 55% in size
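HEK293T cells expressing luciferase-tagged ELG1 (2,000/well) received 5-Fluorouridine plus compound or DMSO for 16 hr at 37 °C. Luciferase was read by ONE-Glo luminescence after 30 min at room temperature.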
TDP1 cell noCPT: qHTS for Inhibitors of human tyrosyl-DNA phosphodiesterase 1 (TDP1): qHTS in cells in absence of CPT; DT40 Tdp1-/- hTDP1 cells, no CPT, ATP luminescence, 48 h; Potency, µM (doses to about 46.2 µM), inactives show at the top dose activity change, negative = growth inhibition, hits mostly inhibitors; 15% of 420,000 active; AID 686978, 2013; note: nearly all actives have a fitted effect of over 55% in size
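Growth kinetics read by CellTiter-Glo luminescence after ≥48 hr at 37 °C. Cells: DT40 Tdp1-/- stably carrying human TDP1, 400 per well, compound exposure in the absence of CPT (DMSO vehicle).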
VP16 counter: Gal4-VP16 reporter inhibition counter-screen | 3.5% of 310,000 active | Drosophila S2 Gal4-VP16 UAS-luciferase, luminescence, 20 h | Potency, µM (titrated, usually from 53.6 µM), without a hit: at the highest dose activity, negative = inhibition, most hits filed as inhibitors | AID 2546;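 note: Gal4-VP16 expression switched on by copper sulfate through the metallothionein promoter; nearly all actives have a fitted effect of over 50% in size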
The depositor's hits bear a star; ? = inconclusive; / = no result given; ! = not active in a repeat; [ ] = remark or other dose. Only some compounds are listed: those with a hit (about 15% of all), similar ones and a draw of the others. Calls come from the whole dose curve; as a rule, active = well fitted curve in the direction sought with a large enough effect; inconclusive = small, poorly fitted or top-dose-only effect, or another doubt; inactive = no such curve, though single readings can be large; an effect the other way counts as inactive or inconclusive. % is set by controls: 0 for no effect and ±100 for the full control effect; potency is the fitted concentration of half-maximal effect.

SMILES | RORg inh | TDP1 cell CPT | 12-LOX inh | ELG1 DNA repair | TDP1 cell noCPT | VP16 counter
Cn1cnnc1SCC(=O)c1cc2ccccc2oc1=O | ? | -23% | 6.3µM* | 9% | -17% | -15%
CCN1CCCC2(Cc3ccccc3CN(C(=O)C(C)C)C2)C1 (centres undefined) | / | / | 10%[6.33 µM] | / | / | /
O=C(CCn1nnc(-c2ccccc2)n1)N1CCCC2(CCNCC2)CC1 | / | / | 9% | / | / | /
CC(C)(C)OC(=O)N1CCC[C@H]1C(O)(c1ccccc1)c1ccccc1 | -18% | / | / | / | / | 5%
CN(CCc1ccccc1)C(=O)c1ccc(NC(=O)Cc2ccc(NC(=O)C3CCCN(C(=O)C4CCC4)C3)cc2)cc1 (centres undefined) | / | 13µM* | 0% | / | 13µM* | /
O=C(c1ccc2c(c1)OCO2)N(Cc1cccs1)C1(C(=O)NC2CCCC2)CCCCC1 | / | / | -4% | / | / | /
CC(C)c1ccc(C(=O)NN=C2CCC(c3ccccc3)CC2)cc1 (centres undefined) | / | / | 63% | / | / | /
CCNC(=S)NNC(=O)c1ccccc1OC(F)F | 4µM* | -5% | 5% | 7% | -4% | ?
COc1ccc(C(CNC(=O)COc2cc(C)c(Cl)c(C)c2)N2CCCCC2)cc1 (centres undefined) | ? | 23µM* | ? | -2% | 16µM* | ?
Cc1cccc(NC(=O)Cn2c(=O)nc(-c3ccccc3)c3ccccc32)c1C | / | ? | -26% | / | 21µM* | /
Cc1ccc(C(=O)N2CCc3cc4c(cc3C2C)OCCCO4)cc1 (centres undefined) | 2% | 23µM* | 13% | -5% | ? | -1%
Cc1cccc(NC(=O)CN2C(=O)NC3(CCC(C)CC3)C2=O)c1C (centres undefined) | / | / | 35% | / | / | /
COc1cc(/C=C/C(=O)c2ccc(C#N)cc2)cc(Br)c1O | / | / | 8.9µM* | / | / | /
Cc1ccc(NC(=O)c2cc(S(=O)(=O)NCCc3ccc(Cl)cc3)ccc2F)cc1 | / | ? | ? | / | 13µM* | /
CN1CCN(C2=C(NS(=O)(=O)c3ccccc3)C(=O)c3ccccc3C2=O)CC1 | 11µM* | 23µM* | / | -26% | ? | 13µM*
COC(=O)c1ccc(NC(=O)c2ccc(CN3CCOCC3)cc2)cc1 | -9%[0.365 µM] | ? | 26% | 8.2µM* | -21% | /
COCc1ccc(C(=O)Nc2ccccc2C(=O)NCc2cccnc2)cc1 | -5% | 1% | 8% | 6% | 6% | 8%
O=C(c1ccc(N2CCCC2=O)cc1)N1CCN(c2ccccc2O)CC1 | / | -24% | 4% | 18µM* | ? | /
O=C(Nc1nccs1)c1ccc[n+]([O-])c1 | / | / | -54% | / | / | /
Cc1cc(CNC(=O)[C@@H]2CCC[C@@H](NC(=O)CC(C)C)CN(C)C(=O)C2)no1 | / | / | 23%[176 µM] | / | / | /
Cc1ccc(NC(=O)COc2ccc(Br)cc2CO)cc1S(=O)(=O)N1CCOCC1 | / | ? | 417% | 21µM* | 18µM* | /
COc1ccc(-c2csc(/C(C#N)=C\c3ccc(O)c([N+](=O)[O-])c3)n2)cc1OC | -7% | ? | -16% | 15µM* | ? | 2%
O=C(Nc1ncc(Cc2ccc(SC(F)F)cc2)s1)c1ccccc1 | 13µM* | 2.9µM* | -1% | ? | 2.3µM* | 20µM*
O=C(NCc1cccc(F)c1)c1ccc2nc(CCc3ccccc3)oc2c1 | / | 21µM* | -4% | / | ? | /
C/C(CC(C)(C)c1ccccc1)=N\N=C(N)N | / | / | 10% | / | / | /
SMILES | RORg inh | TDP1 cell CPT | 12-LOX inh | ELG1 DNA repair | TDP1 cell noCPT | VP16 counter
Fc1ccccc1Nc1cnc2ccc(-c3ccccc3)nn12 | / | / | -1%[176 µM] | / | / | /
COc1ccc(C(=O)N2CCOCC3(CN(Cc4cc(F)ccc4F)C3)C2)cc1OC | / | / | 1%[176 µM] | / | / | /
Cc1ccc(C(=O)Nc2ccsc2C(=O)O)cc1 | 11µM* | ? | 416% | ? | 15µM* | ?
O=C(Cc1ccccc1F)NCCc1noc(C2CC2)n1 | / | / | 24% | / | / | /
COc1ccc(CN2C[C@@H](CO)O[C@@H](n3cnc4c(N5CCCC5)ncnc43)C2)cc1 | / | ? | -3% | / | ? | /
COc1cc(/C=C/C(=O)c2ccc(C)cc2)ccc1OCC#N | 19%[10 µM] | ? | -26% | ? | ? | ?
COc1ccccc1-c1c(C)oc2cc(O)ccc2c1=O | / | / | 41% | / | / | /
O=C(CCc1ncc(-c2ccccc2)o1)Nc1cc(F)cc(F)c1 | / | / | 3% | / | / | /
Cc1ccccc1CCNC(=O)Cn1ncc2ccccc2c1=O | / | / | 23% | / | / | /
NC(=O)c1ccccc1NC(=O)Nc1cccc2ccccc12 | 13% | 1.6µM* | 2% | ? | 4.6µM* | ?
COc1cc([N+](=O)[O-])ccc1NC(=O)CC1SC(=Nc2ccc(F)cc2)N(CCC2=CCCCC2)C1=O (centres undefined) | ? | 16µM* | -12% | -7% | 15µM* | ?
O=C(c1ccc(=O)[nH]c1)N(CC1CCN(Cc2ccccc2F)CC1)CC1CCCO1 (centres undefined) | / | / | 7% | / | / | /
CC(C)(C)NC(=O)C(c1ccncc1)N(C(=O)Cn1nnc(-c2ccc(F)cc2)n1)c1ccccc1F (centres undefined) | 13µM* | -11% | 0% | 8% | -28% | -27%
CC(=O)c1ccc(NC(=O)Cn2c3ncccc3c(=O)n2-c2ccc(C)cc2)cc1 | / | 16µM* | -19% | / | 16µM* | /
COc1ccc2c(c1)c(CN1CCOCCNC(=O)CC1)cn2C | / | / | 85% | / | / | /
O=[N+]([O-])c1ccccc1S(=O)c1ccccc1[N+](=O)[O-] | / | 10µM* | -10% | / | 16µM* | /
O=C(Nc1c(-c2ccccc2)[nH][nH]c1=O)c1ccc(Br)cc1 | / | -11% | ? | / | 5% | /
CCCCc1c(-c2ccccc2F)ncn1CCc1ccccc1OC | / | 26µM* | ? | / | 16µM* | /
CCOc1ccccc1N1CCN(c2nc3ccccc3nc2C(C#N)C(=O)OC)CC1 (centres undefined) | -26% | 23µM* | 0% | -20% | 15µM* | -2%

High-throughput results as filed in PubChem.
